# Where “and” joins values, the source holds several entries; their conditions need not be identical. Equal values may be shown once. Inconclusive results are not listed. A call without a number means that no potency is given here. Calls of active or inactive are those of the source. Unless noted, calls follow the shape of the dose curve; as a rule, active = well fitted curve in the direction sought with a large enough effect; inconclusive = small, poorly fitted or top-dose-only effect, or another doubt; inactive = no such curve, though single readings can be large; an effect the other way counts as inactive or inconclusive.
# How the values were obtained:
# [1] = qHTS assay for small molecule disruptors of the mitochondrial membrane potential - 1 hr assay (AID 651754; calls by dose curve; also: nearly all actives have a fitted effect of over 35% in size; also: potency is read from the fitted curve at half-maximal effect)
# Summary of the method: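 Loss of mitochondrial potential shifts the cationic dye from red mitochondrial aggregates to green cytoplasmic monomers. Cells (HepG2) are treated with compound for 1 hr before a 30 min dye incubation at 37C.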
# [2] = qHTS assay for small molecule disruptors of the mitochondrial membrane potential - 5 hr assay (AID 651755; calls by dose curve; also: nearly all actives have a fitted effect of over 40% in size; also: potency is read from the fitted curve at half-maximal effect)
# Summary of the method: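 Seed HepG2 overnight, add compound, incubate 5 hr at 37C and 5% CO2, stain 30 min with Mito-MPS, then measure monomer (490/535 nm) and aggregate (540/590 nm) fluorescence.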
# [3] = biological target: Tumor necrosis factor (Homo sapiens) (UniProt P01375); assay: qHTS assay to identify small molecules that stimulate Tumor Necrosis Factor-alpha (TNF-alpha) secretion (AID 651757; active = well fitted curve in the direction sought with a large enough effect in the signal ratio; the % refers to the signal ratio)
# Summary of the method: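 Human monocytic THP-1 cells are plated, treated with compound and held at 37 C for 17 hrs. Labeled anti-TNF-alpha antibody mixture is then added; after 3 hr at room temperature, TR-FRET signal reports secreted TNF-alpha.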
# [4] = biological target: Peroxisome proliferator-activated receptor alpha (Homo sapiens) (UniProt Q07869); assay: qHTS assay for small molecule agonists of the peroxisome proliferator-activated receptor alpha (PPARalpha) signaling pathway (AID 651778); conditions: PathHunter PPARalpha complementation, chemiluminescence, 6 h; stronger effect = higher value
# Summary of the method: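 Cells plated at 2,000/well and held overnight at 37 C, 5% CO2, then compound added by pin tool for 6 hr; after PathHunter detection reagent and 60 min at room temperature, chemiluminescence from enzyme complementation was read.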
# [5] = biological target: Nuclear receptor ROR-gamma (Homo sapiens) (UniProt P51449); assay: qHTS assay for small molecule antagonists of the retinoid-related orphan receptor gamma (ROR-gamma) signaling pathway (AID 651802);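 also: CHO cells with doxycycline-induced ROR-gamma expression; series mostly up to about 92 µM; nearly all actives have a fitted effect of over 60% in size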
# Summary of the method: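 Steps: cells dispensed; compound or DMSO transferred by pin tool; doxycycline added to induce the ROR response element-driven luciferase; plates held 16hr at 37C; ONE-Glo added and luminescence measured.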
# [6] = qHTS assay for small molecule agonists of the antioxidant response element (ARE) signaling pathway measured by Nrf2-dependant transcriptional activity (AID 720636; active = well fitted curve in the direction sought with a large enough effect in the repeat runs; an effect the other way counts as inactive or inconclusive)
# Summary of the method: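 ARE-luc HepG2 cells carrying an Nrf2-responsive luciferase reporter were plated in medium with 1% dialyzed FBS, left 6 hr at 37 C to attach, then exposed to compound for 16 hr. Luciferase luminescence was read after ONE-Glo addition.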
# [7] = qHTS assay for small molecule antagonists of the retinoid-related orphan receptor gamma (ROR-gamma) signaling pathway - cell viability counter screen (AID 720652; active = well fitted curve in the direction sought with a large enough effect in the repeat runs; an effect the other way counts as inactive or inconclusive;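 also: CHO reporter cells with doxycycline-induced ROR-gamma expression; series mostly up to about 92 µM; compound exposure lasted 16 hr before ATP read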)
# Summary of the method: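 Steps: seed CHO cells bearing TET-inducible ROR and ROR response element-luciferase; rest 5 hr at 37 C; add compound, then doxycycline; incubate 16 hr; add CellTiter-Glo and read luminescence as ATP-based viability.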
# [8] = qHTS assay for small molecule agonists of the antioxidant response element (ARE) signaling pathway measured by Nrf2-dependant transcriptional activity - cell viability counter screen (AID 720653; active = well fitted curve in the direction sought with a large enough effect in the repeat runs; an effect the other way counts as inactive or inconclusive); conditions: ARE-bla HepG2 viability, CellTiter-Glo ATP luminescence, 16 h; stronger effect = lower value
# Summary of the method: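 ARE-bla HepG2 cells (2,000/well) rested 5 hrs at 37C/5% CO2, then exposed to compounds in DMSO for 16 hrs. Viability was read in the same wells as intracellular ATP by luminescence, 30 min at room temperature after reagent addition.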
# [9] = qHTS assay for cell viability of the p53RE-bla HCT-116 cell line (AID 743292); also: nearly all actives have a fitted effect of over 55% in size
# Summary of the method: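 CellSensor p53RE-bla HCT-116 cells, 4,000/well, preincubated 5 h at 37 C, then exposed to compounds in DMSO for 16 h at 37 C. Viability read as CellTiter-Glo luminescence (intracellular ATP) after 30 min at room temperature.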
# [10] = biological target: Nuclear receptor subfamily 1 group I member 2 (Rattus norvegicus) (UniProt Q9R1A7); assay: qHTS assay for small molecule activators of the rat pregnane X receptor (rPXR) signaling pathway (AID 651751; call rule not given here); conditions: rPXR reporter cells, luciferase (One-Glo), 24 h
# [11] = qHTS assay for small molecule activators of the human pregnane X receptor (PXR) signaling pathway (AID 720659; call rule not given here)
# [12] = qHTS assay to identify small molecules that stimulate interleukin-8 (IL-8) secretion (AID 651758; active = well fitted activation curve with a large enough effect in the signal ratio; the % refers to the signal ratio)
# Summary of the method: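 Quantitative HTS in THP-1 monocytic cells at 2000 cells per well, with 16 hrs compound incubation at 37 C. IL-8 in the medium was then quantified by HTRF immunoassay, read after 1-3 hrs at room temperature.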
# [13] = qHTS assay for cell viability of HEK293 cells (AID 743288); conditions: ATP luminescence (CellTiter-Glo), 18 h, stronger effect = lower value; also: nearly all actives have a fitted effect of over 50% in size
# Summary of the method: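 Viable-cell counts were inferred from luciferase-based ATP content in HEK293 cells seeded at 2,000/well, pre-incubated ≥5 h, then dosed with DMSO-solubilised compounds for 18 h at 37 C.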
# [14] = qHTS assay for environmental chemicals that activate the Aryl hydrocarbon Receptor (AhR) signaling pathway (AID 651777); conditions: 1A2-DRE human hepatoma cells, luciferase, 24 h; activation: stronger effect = higher value; also: nearly all actives have a fitted effect of over 15% in size
# Summary of the method: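 Human hepatoma 1A2-DRE cells, stably carrying a dioxin response element and CYP1A2 promoter driving luciferase, were exposed to compounds for 24 hr at 37 C and 5% CO2. Luciferase signal was then read after 30 min One-Glo at room temperature.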
# Chain of Tumor necrosis factor (Homo sapiens) (P01375 whole entry, looked up): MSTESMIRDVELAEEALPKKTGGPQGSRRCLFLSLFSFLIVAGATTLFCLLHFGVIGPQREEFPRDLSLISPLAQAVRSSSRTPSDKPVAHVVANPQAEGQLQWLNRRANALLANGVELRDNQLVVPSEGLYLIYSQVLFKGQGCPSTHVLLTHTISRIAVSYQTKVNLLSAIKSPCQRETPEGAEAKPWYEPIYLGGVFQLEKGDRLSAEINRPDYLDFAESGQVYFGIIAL
# Chain of Nuclear receptor ROR-gamma (Homo sapiens) (P51449 whole entry, looked up): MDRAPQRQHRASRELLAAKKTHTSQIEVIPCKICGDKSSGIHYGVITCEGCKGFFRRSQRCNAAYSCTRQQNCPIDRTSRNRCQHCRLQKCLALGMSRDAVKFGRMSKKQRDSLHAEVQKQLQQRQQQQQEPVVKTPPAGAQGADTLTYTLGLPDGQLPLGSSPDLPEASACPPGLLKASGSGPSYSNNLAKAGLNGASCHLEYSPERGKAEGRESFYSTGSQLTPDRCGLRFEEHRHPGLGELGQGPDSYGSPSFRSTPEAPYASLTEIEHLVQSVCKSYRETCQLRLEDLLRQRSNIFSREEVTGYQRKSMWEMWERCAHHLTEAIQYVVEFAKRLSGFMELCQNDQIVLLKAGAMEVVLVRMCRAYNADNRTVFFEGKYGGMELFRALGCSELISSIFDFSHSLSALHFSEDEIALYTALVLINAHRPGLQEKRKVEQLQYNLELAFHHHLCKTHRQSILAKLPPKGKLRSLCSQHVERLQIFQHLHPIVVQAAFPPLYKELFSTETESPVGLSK
# Chain of Peroxisome proliferator-activated receptor alpha (Homo sapiens) (Q07869 whole entry, looked up): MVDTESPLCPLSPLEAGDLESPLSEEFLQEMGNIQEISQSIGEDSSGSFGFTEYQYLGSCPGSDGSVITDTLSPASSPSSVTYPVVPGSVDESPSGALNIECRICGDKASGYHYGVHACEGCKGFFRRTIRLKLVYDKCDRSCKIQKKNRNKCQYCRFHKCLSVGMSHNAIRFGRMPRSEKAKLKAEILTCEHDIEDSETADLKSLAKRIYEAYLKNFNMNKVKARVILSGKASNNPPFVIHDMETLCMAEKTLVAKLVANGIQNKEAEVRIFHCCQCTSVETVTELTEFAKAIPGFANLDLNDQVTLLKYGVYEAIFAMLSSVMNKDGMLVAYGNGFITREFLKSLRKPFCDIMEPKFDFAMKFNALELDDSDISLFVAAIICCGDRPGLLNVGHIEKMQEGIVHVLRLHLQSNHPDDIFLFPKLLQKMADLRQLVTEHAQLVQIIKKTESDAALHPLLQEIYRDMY
# Chain of Nuclear receptor subfamily 1 group I member 2 (Rattus norvegicus) (Q9R1A7 whole entry, looked up): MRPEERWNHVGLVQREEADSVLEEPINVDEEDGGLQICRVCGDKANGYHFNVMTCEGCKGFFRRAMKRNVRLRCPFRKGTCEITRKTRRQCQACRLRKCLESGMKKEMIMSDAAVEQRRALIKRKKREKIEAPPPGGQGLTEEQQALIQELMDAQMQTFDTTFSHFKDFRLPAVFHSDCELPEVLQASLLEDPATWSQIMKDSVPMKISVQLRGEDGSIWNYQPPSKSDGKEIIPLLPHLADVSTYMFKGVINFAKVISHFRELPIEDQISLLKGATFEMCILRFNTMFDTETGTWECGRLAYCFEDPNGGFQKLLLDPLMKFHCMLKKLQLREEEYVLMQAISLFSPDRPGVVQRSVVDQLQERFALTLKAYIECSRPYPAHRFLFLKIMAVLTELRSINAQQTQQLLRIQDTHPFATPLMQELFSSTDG
Compound,Potency [1],Potency [2],Potency [3],max response [4],Potency [5],outcome [6],Potency [7],max response [8],Potency [9],max response [10],outcome [11],Potency [12],max response [13],activation [14]
C=C(C)C(=O)OCCCCCC,inactive,inactive,inactive,-8.01% (inactive),inactive,inactive,inactive,-4.89% (inactive),inactive,-0.698% (inactive),inactive,,,
CCOc1ccc(NC(C)=O)cc1N,inactive,inactive,,-2.02% (inactive),inactive,inactive,inactive,,inactive,9.33% (inactive),inactive,inactive,-2.43% (inactive),
CNc1ccccc1,inactive,inactive,,,inactive,inactive,inactive,-0.57% (inactive),inactive,4.02% (inactive),inactive,inactive,-6.52% (inactive),1.11% (inactive)
CC(C)Nc1ccccc1,inactive,inactive,,-3.92% (inactive),inactive,inactive,inactive,-8.81% (inactive),inactive,4.55% (inactive),inactive,inactive,-1.42% (inactive),0.225% (inactive)
Nc1cc([N+](=O)[O-])ccc1C(=O)O,,inactive,inactive,-7.92% (inactive) and -2.55% (inactive),inactive,inactive,inactive,,inactive,-5.92% (inactive) and 1.25% (inactive),inactive,,-6.72% (inactive) and -9.32% (inactive),3.7% (inactive) and 3.8% (inactive)
O=[N+]([O-])c1ccc(CCO)cc1,inactive,inactive,,-1.57% (inactive),inactive,inactive,inactive,-24.2% (inactive),inactive,0.179% (inactive),inactive,,-6.69% (inactive),
Nc1cccc(N)c1,21.1 µM (active),,inactive,-0.676% (inactive),inactive,inactive,inactive,-7.64% (inactive),inactive,11.3% (inactive),inactive,,,4.51% (inactive)
Cc1ccc([N+](=O)[O-])c(N)c1,inactive,inactive,,-3.68% (inactive),inactive,inactive,,6.11% (inactive),inactive,-3.2% (inactive),inactive,,-6.54% (inactive),0.147% (inactive)
c1ccc2c(c1)ccc1ncccc12,,inactive,inactive,-1.09% (inactive),,inactive,,,inactive,10.2% (inactive),inactive,,,3.95% (inactive)
Nc1cc(Cl)c(N)c(Cl)c1,inactive,inactive,,,inactive,inactive,inactive,-6.05% (inactive) and -8.26% (inactive),inactive,-6.29% (inactive) and -6.62% (inactive),inactive,,3.57% (inactive) and -5.3% (inactive),
CNc1ccc([N+](=O)[O-])cc1,,inactive,inactive,-2.03% (inactive),inactive,inactive,,5.65% (inactive),inactive,8.26% (inactive),inactive,,0.311% (inactive),
N#Cc1ccccc1,inactive,inactive,,,inactive,inactive,inactive,0.163% (inactive),inactive,-4.02% (inactive),inactive,,,
COc1cccc2sc(N)nc12,inactive,,inactive,-2.03% (inactive),inactive,inactive,inactive,1.42% (inactive),inactive,8.89% (inactive),inactive,,,
CCCCC(CC)COC(=O)CCCCC(=O)OCC(CC)CCCC (stereo not drawn),inactive,inactive,,-4.18% (inactive) and -1.05% (inactive),,inactive,inactive,11.7% (inactive) and -4.79% (inactive),inactive,3.13% (inactive) and -1.3% (inactive),inactive,,-4.22% (inactive) and -9.58% (inactive),-0.729% (inactive) and -3.02% (inactive)
Cc1ccc(C(=O)O)cc1,inactive,inactive,,2.54% (inactive),inactive,inactive,inactive,8.21% (inactive),inactive,3.84% (inactive),inactive,,-10.4% (inactive),
Nc1cccc(C(F)(F)F)c1,,inactive,,-0.773% (inactive) and -2.14% (inactive),inactive,inactive,inactive,1.34% (inactive) and -3.53% (inactive),inactive,-1.26% (inactive) and 1.53% (inactive),,inactive,-2.53% (inactive) and -9.98% (inactive),0.706% (inactive) and 0.403% (inactive)

Compound,Potency [1],Potency [2],Potency [3],max response [4],Potency [5],outcome [6],Potency [7],max response [8],Potency [9],max response [10],outcome [11],Potency [12],max response [13],activation [14]
Cc1cc([N+](=O)[O-])ccc1N,inactive,,inactive,-7.44% (inactive),,inactive,inactive,-20.9% (inactive),inactive,2.26% (inactive),inactive,,-5.02% (inactive),0.911% (inactive)
COc1ccccc1[N+](=O)[O-],inactive,inactive,,,inactive,inactive,inactive,-18.6% (inactive) and -4.26% (inactive),inactive,1.11% (inactive) and 2.57% (inactive),inactive,,-1.85% (inactive) and -1.91% (inactive),
CC(C)(c1cc(Br)c(OCC(Br)CBr)c(Br)c1)c1cc(Br)c(OCC(Br)CBr)c(Br)c1 (stereo not drawn),,,inactive,-5.28% (inactive),inactive,inactive,inactive,-4.49% (inactive),inactive,6.37% (inactive),inactive,inactive,-17.5% (inactive),-1.38% (inactive)
CCNc1cc(O)ccc1C,inactive,inactive,,,inactive,inactive,inactive,9.97% (inactive),inactive,-2.12% (inactive),,,,
[O-]/[N+](=N\O)c1ccccc1,,inactive,inactive,-0.0477% (inactive),inactive,,inactive,,inactive,-1.54% (inactive),inactive,,-16.3% (inactive),
Cc1cc(C2(c3cc(C)c(O)cc3C)OS(=O)(=O)c3ccccc32)c(C)cc1O,inactive,inactive,,-10.4% (inactive),inactive,inactive,inactive,-15.6% (inactive),inactive,-3.33% (inactive),,,-2.41% (inactive),0.42% (inactive)
O=Cc1ccc(C(=O)O)cc1,inactive,,inactive,-5.11% (inactive),inactive,inactive,inactive,-13.7% (inactive),inactive,-2.3% (inactive),inactive,,-0.895% (inactive),-0.237% (inactive)
Cc1ccc(C)c(O)c1,,inactive,inactive,-1.27% (inactive),inactive,inactive,inactive,,inactive,4.49% (inactive),inactive,inactive,5.19% (inactive),0.145% (inactive)
Cc1cccc2sc(N)nc12,,inactive,inactive,,inactive,inactive,inactive,-5.19% (inactive),inactive,7.23% (inactive),inactive,,2.69% (inactive),
C=Cc1ccccc1C=C,,inactive,inactive,-1.6% (inactive),inactive,inactive,inactive,4.89% (inactive),inactive,5.55% (inactive),inactive,inactive,3.31% (inactive),-0.496% (inactive)
CN(C)c1cccc(O)c1,inactive,inactive,,-3.12% (inactive),,inactive,inactive,-0.49% (inactive),inactive,1.23% (inactive),inactive,,-2.96% (inactive),6.91% (inactive)
CC(=O)CCc1ccccc1,inactive,inactive,,0.48% (inactive),inactive,inactive,inactive,,inactive,3.15% (inactive),inactive,,0.331% (inactive),
N#CCc1ccccc1[N+](=O)[O-],inactive,inactive,,-3.4% (inactive),inactive,inactive,inactive,3.79% (inactive),inactive,8.31% (inactive),,,,4.16% (inactive)
CCN(CC)c1cccc(O)c1,inactive,inactive,,-5.23% (inactive),inactive,inactive,inactive,5.34% (inactive),inactive,3.46% (inactive),,,-2.87% (inactive),4.44% (inactive)
Nc1ccc([N+](=O)[O-])c(N)c1,,,inactive,-0.849% (inactive),inactive,inactive,inactive,-4.59% (inactive),inactive,1.18% (inactive),inactive,inactive,8.4% (inactive),1.41% (inactive)
Nc1cc(Cl)c([N+](=O)[O-])cc1O,33.5 µM (active),33.5 µM (active),,-6.88% (inactive),inactive,,inactive,-1.27% (inactive),inactive,3.19% (inactive),inactive,,,6.24% (inactive)

# Source: PubChem BioAssay (NCATS)
